Measurements as given in a collection of fitness landscapes (doi:10.1016/j.celrep.2020.107928).
Whole data set: some 81,000 sequences, median “one-hybrid fitness for binding parS DNA” near -0.17, cut for the highest 2% near 0.51. Only a selection was taken, and the highest values are over-represented in it overall.

B1: Caulobacter ParB omega fusion; a variant is named by its letters at X, in order, B8GW30 (parent)
chain: MESVVVGEPGMSEGRRGLGRGLSALLGEVDAAPAQAPGEQLGGSREAPIEILQRNPDQPRRTFREEDLEDLSNSIREKGVLQPILVRPSPDTAGEYQIVAGERAWRAAQRAGLKTVPIMVRELDDLAVLEIGIIENVQRADLNVLEEALSYKVLMEKFERTQENIAQTIGKSXSHVANXMRLLXLPDEVQSYLVSGELTAXHARAIAAAADPVALAKQIIEGGLSVRETEALARKAPNLSAGKSKGGRPPRVKDTDTQALESDLSSVLGLDVSIDHRGSTGTLTITYATLEQLDDLCNRLTRGI

Variants of: B1
Assay: one-hybrid fitness for binding parS DNA (scaled: cognate 1, non-cognate 0); higher = stronger binding
Conditions: with parS DNA site
How it was run: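 Fitness is the rescaled log change in variant-to-wild-type read ratio, measured by Illumina sequencing of plasmids before and after bacterial one-hybrid selection. The scale puts cognate at 1 and non-cognate at 0. Selection of Caulobacter ParB libraries, four specificity codons randomised, took place in E. coli USO with a HIS3 reporter, site 19 bp from the promoter, over 48 hours at 37°C on M9-minus-histidine with 0.1 mM IPTG and 5 mM 3-AT.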

Variant	one-hybrid fitness for binding parS DNA
YHLN	≤ 0.2
EVTM	≤ 0.2
RFLI	≤ 0.2
QHYD	≤ 0.2
IDQR	≤ 0.2
NLHV	≤ 0.2
MGRC	≤ 0.2
RPEA	≤ 0.2
RAEA	0.476
RLEA	0.567
RCEA	0.515
RREA	0.802
RSEA	0.476
RQEA	0.554
RFEA	0.454
TIMD	≤ 0.2
PRLC	≤ 0.2
MSLL	≤ 0.2
FHAL	≤ 0.2
SRDG	≤ 0.2
AALF	≤ 0.2
LFAM	≤ 0.2
RYEA	0.548
RDEA	≤ 0.2

Variant	one-hybrid fitness for binding parS DNA
RTEA	0.58
RHEA	0.512
RKEA	0.515
FASM	≤ 0.2
SHST	≤ 0.2
GLPS	≤ 0.2
DMPT	≤ 0.2
YLIW	≤ 0.2
FRKA	≤ 0.2
LMTN	≤ 0.2
GIRR	≤ 0.2
LALL	≤ 0.2
RSFK	≤ 0.2
RPFG	≤ 0.2
REFG	≤ 0.2
RSFG	0.94
RCFG	1.01
RDFG	≤ 0.2
AKRC	≤ 0.2
QSGM	≤ 0.2
MCTL	≤ 0.2
TMTY	≤ 0.2
MHDG	≤ 0.2
WDTK	≤ 0.2

Variant	one-hybrid fitness for binding parS DNA
RQPA	≤ 0.2
NQHA	≤ 0.2
KQQA	≤ 0.2
RQQA	0.548
RQIA	0.42
PQHA	≤ 0.2
RQYA	0.583
RQVA	0.486
RQHA	0.57
NQKA	≤ 0.2
RQKA	0.701
PQTA	≤ 0.2
WANF	≤ 0.2
HAGM	≤ 0.2
IYPG	≤ 0.2
LMKM	≤ 0.2
TYFC	≤ 0.2
GSSM	≤ 0.2
KQSA	≤ 0.2
RQRA	0.632
EQAA	≤ 0.2
RQAA	0.571
DQAA	≤ 0.2
DQSA	≤ 0.2

Variant	one-hybrid fitness for binding parS DNA
RQSA	0.575
RQFA	0.532
DQRA	≤ 0.2
KQRA	≤ 0.2
FPAS	≤ 0.2
PFLV	≤ 0.2
ENLG	≤ 0.2
YSQA	≤ 0.2
QHET	≤ 0.2
ASIT	≤ 0.2
GAHR	≤ 0.2
MLHS	≤ 0.2
VETL	≤ 0.2
LASY	≤ 0.2
RCTV	≤ 0.2
TKMR	≤ 0.2
RQMA	0.596
NQMA	≤ 0.2
PQLA	≤ 0.2
RQLA	0.568
RQCA	0.558
RQWA	0.544
CQLA	≤ 0.2
PQMA	≤ 0.2

Variant	one-hybrid fitness for binding parS DNA
TQYS	≤ 0.2
HPLV	≤ 0.2
ANIE	≤ 0.2
RCYW	0.314
VLKR	≤ 0.2
HEGL	≤ 0.2
LRKS	≤ 0.2
CVSN	≤ 0.2
CQGA	≤ 0.2
RQGA	0.563
TVTV	≤ 0.2
RTDR	≤ 0.2
NTDT	≤ 0.2
RTNE	≤ 0.2
RTNT	0.86
RTNR	≤ 0.2
RTDT	0.802
MPRE	≤ 0.2
IDTG	≤ 0.2
PPTT	≤ 0.2
RHPH	≤ 0.2
PTAI	≤ 0.2
RMWA	0.634
RAWA	0.598

Variant	one-hybrid fitness for binding parS DNA
RCWA	0.68
DLWA	≤ 0.2
NAWA	≤ 0.2
RWWA	0.254
RPWA	≤ 0.2
RLWA	0.648
PWGP	≤ 0.2
CSAK	≤ 0.2
HTAP	≤ 0.2
VEFT	≤ 0.2
QGNA	≤ 0.2
YNSE	≤ 0.2
QDDR	≤ 0.2
TNQC	≤ 0.2
APGM	≤ 0.2
QNSI	≤ 0.2
RKWA	0.58
RSWA	0.546
RHWA	0.486
RGWA	0.282
RTWA	0.626
RRWA	0.834
RFWA	0.481
NRWA	≤ 0.2

Variant	one-hybrid fitness for binding parS DNA
WTTC	≤ 0.2
NRTE	≤ 0.2
GCLA	≤ 0.2
YTTD	≤ 0.2
EGCL	≤ 0.2
FWSR	≤ 0.2
PAVQ	≤ 0.2
QHPF	≤ 0.2
LPIQ	≤ 0.2
RGSG	0.771
RGVG	0.502
RGLP	≤ 0.2
RGSH	≤ 0.2
RGLG	0.597
RGKG	0.896
RGSP	≤ 0.2
RGQH	≤ 0.2
RGQG	0.727
RGKP	≤ 0.2
RGQP	≤ 0.2
RGLH	≤ 0.2
PKPQ	≤ 0.2
PRNG	≤ 0.2
HPRY	≤ 0.2

Variant	one-hybrid fitness for binding parS DNA
RGCG	0.558
RGFG	0.504
RGYG	0.576
RGCP	≤ 0.2
RGNG	0.801
RGPG	0.298
RGAN	≤ 0.2
RGDG	0.496
RGNH	≤ 0.2
RGAG	0.661
RGCM	≤ 0.2
RGIG	0.47
PPPF	≤ 0.2
VAEC	≤ 0.2
FHHI	≤ 0.2
RGAI	≤ 0.2
LDML	≤ 0.2
CFTC	≤ 0.2
MHTL	≤ 0.2
NSGN	≤ 0.2
MIEG	≤ 0.2
RGRH	≤ 0.2
RGHG	0.65
RGRN	0.341

Variant	one-hybrid fitness for binding parS DNA
RGGH	≤ 0.2
RGGG	0.64
RGWG	0.51
RGGD	≤ 0.2
RGHN	≤ 0.2
RGRG	0.874
RGWY	≤ 0.2
RGHP	≤ 0.2
RGWR	≤ 0.2
KLKH	≤ 0.2
KDID	≤ 0.2
PVSF	≤ 0.2
QEKR	≤ 0.2
MRPT	≤ 0.2
NPTS	≤ 0.2
FQVG	≤ 0.2
NYES	≤ 0.2
RYNA	0.58
RYDA	0.559
DYNA	≤ 0.2
EYNA	≤ 0.2
FRQS	≤ 0.2
WVAL	≤ 0.2
HINS	≤ 0.2

Variant	one-hybrid fitness for binding parS DNA
FSFV	≤ 0.2
GGMR	≤ 0.2
RHHD	≤ 0.2
RHPS	0.475
RHYS	0.976
RHRN	0.374
RHHN	0.391
RHIP	≤ 0.2
RHRS	0.823
RHID	≤ 0.2
RHIS	0.813
RHYH	0.223
RHRD	≤ 0.2
RHHS	0.914
TIDD	≤ 0.2
PRIM	≤ 0.2
TPSD	≤ 0.2
ANRF	≤ 0.2
TMCR	≤ 0.2
DPAI	≤ 0.2
RHWP	≤ 0.2
RHLS	0.978
RHLH	0.229
RHWN	0.305

Variant	one-hybrid fitness for binding parS DNA
RHWS	0.925
RHLD	≤ 0.2
TAQE	≤ 0.2
RTCV	≤ 0.2
LSSK	≤ 0.2
YMSG	≤ 0.2
SLTS	≤ 0.2
RCQG	1.02
RPQG	≤ 0.2
RSQG	0.995
RMQR	0.223
RSQH	0.296
RLQD	≤ 0.2
RLQN	0.471
RMQG	1.01
RSQP	≤ 0.2
RMQQ	≤ 0.2
RDQG	≤ 0.2
RLQG	1.01
FGAV	≤ 0.2
AVLG	≤ 0.2
GATL	≤ 0.2
VSCH	≤ 0.2
FRAR	≤ 0.2

Variant	one-hybrid fitness for binding parS DNA
KNVC	≤ 0.2
PTQM	≤ 0.2
HSEM	≤ 0.2
RTQG	1
RTQF	0.213
RFQG	0.965
RIQG	0.999
RIQR	≤ 0.2
DFQG	≤ 0.2
RIQF	0.272
RTQR	≤ 0.2
NFQG	≤ 0.2
NSFG	≤ 0.2
LQRT	≤ 0.2
MPTI	≤ 0.2
ANTA	≤ 0.2
ARCH	≤ 0.2
HTWT	≤ 0.2
RDAT	≤ 0.2
RCAT	0.921
RSAR	≤ 0.2
RSAT	0.869
RPAT	≤ 0.2
REAT	≤ 0.2

Variant	one-hybrid fitness for binding parS DNA
LAGT	≤ 0.2
HRLD	≤ 0.2
HMAN	≤ 0.2
WKAR	≤ 0.2
SDCR	≤ 0.2
RVTH	0.22
RVTC	0.982
RVTT	0.949
RVTF	0.202
RVTY	0.459
RVTD	≤ 0.2
RVTK	≤ 0.2
RVTP	≤ 0.2
RVTG	0.992
RVTN	0.432
RVTS	0.972
RVTM	0.299
QREG	≤ 0.2
